Compound activity as filed in PubChem.
POLI inh = qHTS for Inhibitors of Polymerase Iota. DNA polymerase iota (Homo sapiens), Q9UNA4. Pol iota fluorescent replication assay, 10 min. Potency, µM (highest dose often 115 µM), for the others: top-dose activity, negative = inhibition, hits mostly inhibitors. 390,000 tested, 1% active
Target sequence (Q9UNA4 whole entry, looked up): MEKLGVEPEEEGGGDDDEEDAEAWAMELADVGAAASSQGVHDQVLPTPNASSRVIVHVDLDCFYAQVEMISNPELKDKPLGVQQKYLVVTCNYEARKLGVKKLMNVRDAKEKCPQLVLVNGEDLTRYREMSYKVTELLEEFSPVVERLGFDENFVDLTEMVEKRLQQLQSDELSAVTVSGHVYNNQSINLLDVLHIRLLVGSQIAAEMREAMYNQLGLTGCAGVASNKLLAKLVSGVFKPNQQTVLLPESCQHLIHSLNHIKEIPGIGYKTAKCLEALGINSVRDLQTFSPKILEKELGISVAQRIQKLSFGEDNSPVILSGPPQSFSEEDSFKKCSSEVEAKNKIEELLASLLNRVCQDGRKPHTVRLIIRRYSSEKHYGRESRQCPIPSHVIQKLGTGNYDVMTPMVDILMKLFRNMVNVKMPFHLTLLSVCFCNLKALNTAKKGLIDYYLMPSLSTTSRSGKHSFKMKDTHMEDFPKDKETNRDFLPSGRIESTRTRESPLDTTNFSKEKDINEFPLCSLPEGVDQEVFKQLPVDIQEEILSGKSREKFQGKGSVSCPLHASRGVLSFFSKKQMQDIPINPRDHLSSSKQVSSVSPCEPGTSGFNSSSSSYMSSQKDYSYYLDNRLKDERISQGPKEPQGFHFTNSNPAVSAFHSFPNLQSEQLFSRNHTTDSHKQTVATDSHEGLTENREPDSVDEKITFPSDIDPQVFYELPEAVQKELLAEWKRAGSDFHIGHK
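Pol iota at 10 nM preincubated 15 min with compounds at room temperature; reaction started with fluorescent substrate, 50 nM final. Fluorescence read kinetically at 0 and 10 min; buffer-only wells as negative control.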
GLS inh = qHTS for Inhibitors of Glutaminase (GLS); AID 624170, 2012; 410,000 tested, 0.21% active; Potency, µM (doses to about 45.5 µM), inactives show top-dose activity change, negative = inhibition, actives largely listed as inhibitors; GLS enzymatic activity, qHTS titration; Glutaminase kidney isoform, mitochondrial (Homo sapiens), O94925; also: % is scaled to controls: 0 for no effect and ±100 for the full control effect
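Compounds were pin-transferred onto hKGA, after which L-glutamine (1 mM solution) and a detection mix of glutamate oxidase, HRP and Amplex Red were added. Initial and 30 min RT fluorescence reads were collected.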
Pol kappa inh = qHTS for Inhibitors of Polymerase Kappa. DNA polymerase kappa (Homo sapiens), Q9UBT6. Potency, µM (doses to about 107 µM), for inactives: top-dose activity, negative = inhibition, hits mostly inhibitors. AID 588579, 2011. 400,000 tested, 0.53% active. purified Pol kappa, fluorescent DNA synthesis assay, 10 min; also: % is scaled to controls: 0 for no effect and ±100 for the full control effect
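Enzyme at 10 nM met test compounds for 15 min at room temperature. Substrate addition (50 nM final) began the reaction, which was monitored by fluorescence at 0 and 10 min.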
GCN5L2 inh = qHTS Assay for Inhibitors of GCN5L2 | AID 504327, 2011 | GCN5L2 HAT assay, ThioGlo1 CoA-SH fluorescence | Potency, µM (top dose mostly 58.9 µM), without a hit: top-dose activity change, negative = inhibition, hits mostly inhibitors | 390,000 tested, 0.21% active | Histone acetyltransferase KAT2A (Homo sapiens), Q92830; also: % is scaled to controls: 0 for no effect and ±100 for the full control effect
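Fluorescence readout, Ex340nm/Em540nm: ThioGlo1 (50uM final) reacts with free CoA thiol released as 20nM GCN5L2 acetylates H3(1-25) peptide (75uM) using acetyl-CoA (70uM). Compound and enzyme sat 15 min beforehand; 20 min room-temperature reaction.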
POLH inh = qHTS for Inhibitors of Polymerase Eta; recombinant Pol eta, fluorescent DNA replication assay; Potency, µM (top dose mostly 114 µM), for inactives: at the highest dose activity change, negative = inhibition, most hits filed as inhibitors; 390,000 tested, 1.2% active; AID 588591, 2011; also: % is scaled to controls: 0 for no effect and ±100 for the full control effect
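Fluorescent replication assay: 50 nM final substrate added after a 15 min room-temperature compound preincubation with 10 nM enzyme. Signal taken at 0 min and again at 10 min.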
POLB inh = qHTS Assay for Inhibitors of DNA Polymerase Beta | P06746 | Pol beta primer extension/strand displacement, fluorescence kinetic | Potency, µM (series often up to 114 µM), without a hit: top-dose activity change, negative = inhibition, most hits filed as inhibitors | 340,000 tested, 1.3% active; also: % is scaled to controls: 0 for no effect and ±100 for the full control effect
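10 nM enzyme + cpd, 15 min RT; start with substrate 50 nM final; read 0 min and after 10 min RT. Corrected, normalized data; 4-parameter Hill curve fit.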
The depositor's hits bear a star; ? = inconclusive; . = not tested or not shown; [ ] = dose if it differs, or a comment. Shown are actives, neighbours in structure and some others; about 2.4% of the full set was active somewhere. Calls follow the shape of the dose curve; as a rule, active = well fitted inhibition curve with a large enough effect; inconclusive = small, poorly fitted or top-dose-only effect, or another doubt; inactive = no such curve, though single readings can be large or run the other way. Potency is read from the fitted curve at half-maximal effect.

SMILES	POLI inh	GLS inh	Pol kappa inh	GCN5L2 inh	POLH inh	POLB inh
COc1ccc(/C=C/C(=O)OCC(=O)Nc2ncc(Cl)cc2Cl)cc1	-22%	0%	-8%	-16%	?	.
NS(=O)(=O)c1ccc(NC(=O)C2Cc3ccccc3N2C(=O)c2ccccc2)cc1 (stereo unspecified)	4%	9%	-1%[60.1 µM]	-2%	1%	14%
COc1ccc(NC(=O)CSc2ccc(-c3cccs3)nn2)cc1	89µM*	4%	-4%	-8%	-12%	0%
Cc1ccc(-c2nc3n(n2)Cc2ccccc2-3)cc1	?	1%	-8%	-1%	-6%	?
NC(=O)NN=C1c2cc(S(=O)(=O)N3CCOCC3)ccc2-c2ccc(S(=O)(=O)N3CCOCC3)cc21	7%	.	3%	.	.	.
CCn1c2ccccc2c2cc(/C=N/n3cn[nH]c3=S)ccc21	-3%	-14%	-13%	-20%	-1%	19%
Cc1ccc(NC(=O)C2CCN(S(=O)(=O)c3ccc4[nH]c5c(c4c3)CCCCC5)CC2)cc1	29%	2%	-17%	16%	-22%	-26%
CCNC(=S)N/N=C1\C(=O)c2cccc3cccc1c23	12%	7%	-1%	-1%	1%	-3%
Cc1ccc(S(=O)(=O)c2cc(Nc3ccccc3)ccc2O)cc1	50µM*	7%	40µM*	-4%	-6%	.
O=C(N/N=C/c1ccc([N+](=O)[O-])o1)c1cc2ccccc2o1	?	-7%	?	1%	?	?
CCN(CC)c1ccc(/C=C2\CCC(/C=N/NC(=O)c3ccc(=O)n(C)c3)=C2N2CCOCC2)cc1	41%	7.1µM*	-12%	-3%	-15%	-11%
Cc1ccccc1NC(=O)/C(C#N)=C\c1cc(C)n(-c2ccc(C(=O)O)cc2)c1C	-65%	1%	-29%	-22%	22µM*	?
COc1ccc2oc(=O)c(-c3nc4ccc(C)cc4[nH]3)cc2c1	18%	-18%	-3%[60.1 µM]	-6%	-11%	-19%
O=C(Nc1nnc(S(=O)(=O)N2CCc3ccccc32)s1)c1cccc(Cl)c1	14%	6%	-18%	1%	89µM*	4%
COC(=O)CCC(=O)OC1(C)C(=O)C2=COC(c3ccc(OC)cc3)=CC2=C(Br)C1=O (stereo unspecified)	13µM*	?	25µM*	-5%	10µM*	22µM*
N=C1/C(=C\c2ccc(-c3cccc(Cl)c3)o2)C(=O)N=C2SC=C(c3ccccc3)N12	?	71%	?	?	79µM*	10µM*
COc1cc(C(CC(=O)Nc2cc(C)ccc2C)N2Cc3ccccc3C2=O)cc(OC)c1OC (stereo unspecified)	13%	0%	6%	11%	-10%	26%
Cc1cc2ccccn2c1C(=O)c1ccc(N/N=C/c2ccc(C(=O)O)cc2)c([N+](=O)[O-])c1	?	10µM*	-10%	-5%	35µM*	?
CCCn1c(/C=C/c2ccco2)nc2ccccc21	45µM*	-1%	-36%	17%	13µM*	22µM*
COc1ccc2[nH]c(C(=O)N/N=C/c3ccc(OC)c(O)c3)cc2c1	31%	-22%	?	5%	?	28µM*
COc1ccc(CC(=O)OCC(=O)Nc2ncc(Cl)c(C)c2Cl)cc1	?	-10%	-38%	-11%	20µM*	.
CC(=O)NC(=S)Nc1ccc(NC(=S)NC(=O)/C=C/c2ccco2)cc1	32µM*	-5%	-31%	-24%	?	?
O=C(OC1CCOC1=O)c1ccccc1C(=O)c1ccc(Cl)c([N+](=O)[O-])c1 (stereo unspecified)	40µM*	-7%	-37%	-11%	50µM*	.
CN(C)C(=O)c1ccc(-c2ccc3ncnc(NCc4cccs4)c3c2)cc1	.	.	?	-15%	.	.
